The full ranking holds about 33,000 sequences; the median of “E-score (-0.5 to 0.5)” is about -0.017, and the highest 2% start at about 0.3. The sample holds the highest values, similar sequences and a random draw of the others, so the mix is not that of the screen.
Target: T1, Sut1 (UniProt P53032)
T1 sequence: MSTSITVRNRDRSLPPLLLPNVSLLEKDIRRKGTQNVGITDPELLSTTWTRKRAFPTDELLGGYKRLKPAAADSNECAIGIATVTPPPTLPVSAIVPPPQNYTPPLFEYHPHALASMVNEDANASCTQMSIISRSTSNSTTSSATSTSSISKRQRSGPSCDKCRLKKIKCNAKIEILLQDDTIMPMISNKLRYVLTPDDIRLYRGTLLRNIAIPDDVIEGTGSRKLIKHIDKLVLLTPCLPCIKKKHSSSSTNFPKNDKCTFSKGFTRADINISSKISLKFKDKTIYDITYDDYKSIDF
Assay: PBM E-score (8-mer binding enrichment) (E-score (-0.5 to 0.5)); higher = stronger / more preferred TF binding
Settings: protein concentration: 200 nM; construct: GST-full length
Summary of the method: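 GST-tagged yeast TFs (full-length or DNA-binding domain) were made by PURExpress in vitro transcription/translation and applied at about 100-200 nM to universal all-10-mer Agilent arrays. The arrays were made double-stranded by primer extension, on fresh or once-stripped slides. Bound protein was detected with fluorescent anti-GST, and scans were normalised with masliner. Each ungapped eight-base word, pooled with its reverse complement, received an E-score (modified Wilcoxon-Mann-Whitney statistic) from the Universal PBM Analysis Suite.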

Sequence	PBM E-score
AAGACTAA	0.0716
GGGAGAAA	-0.0502
GCGACTAA	-0.0293
TCCGGCGA	0.301
GCTTAAGA	0.00411
AATCCATA	0.108
CTTTCCGA	0.226
AGTCTCCC	-0.0841
AACTAACT	0.175
ATAATAAT	0.295
CGTTCGGC	-0.0654
ACGGAGCA	0.207
GGGAGATA	-0.144
GCCTGGAC	-0.336
CGGAGTCA	0.474
AAGAGCGG	0.0491
ATGAGTCG	-0.157
GCCAAGGC	-0.29
CTGAGCTC	0.119
CAAACTAA	0.276
ACGGACAC	0.0824
ACGGACAG	-0.0929
AAACGCGC	-0.123
GTCCTACA	-0.0165
GACTCCTA	0.0134

Sequence	PBM E-score
AAACGGAA	0.331
AAAACTGA	0.12
AGGGCCCG	-0.184
GCTCTTAC	0.132
AGGTTAGG	-0.0421
AAATAATA	0.311
CTCCGGGC	0.391
GACCCGGA	0.204
CATTCCGG	0.194
CCGGGTTC	-0.0363
TCCTTCGA	0.11
GGAACTCC	0.356
GTCCGTCA	0.253
TAATTATA	0.349
ATCCGTGC	0.0778
CTATATAC	0.287
ACTCATCG	0.0167
TAAATAAA	0.247
AAATATTT	0.31
GGAGTTCA	0.339
TCACTTCA	-0.0869
ACCAACGT	0.00237
AGAACAGC	-0.0298
TAAACTAA	0.323
AGCTCCAC	-0.0851

Sequence	PBM E-score
AGAGCGGC	-0.125
ACACTCCT	-0.0674
CGGAGCCC	0.183
CGCCGGAG	0.391
AAAATATA	0.267
CCCTGGTA	-0.336
AATTATAC	0.308
CTCGGATC	0.204
ATATCGGG	-0.0571
CGAGCTCG	-0.0197
AACCGGTC	0.0286
CGCCGCGA	0.0357
CCAAGACC	-0.261
AAAATAAA	0.347
AACATGGG	-0.00269
AGGAGTAA	0.0575
AGGAGAAG	-0.165
ACTCCGCC	0.438
CCCGATTC	0.0897
GAGTTCAA	0.152
ATAATTAG	0.235
CATTCGGG	-0.0375
AGGAGCCG	-0.281
GATGAAGC	-0.0232
AAATAAGT	0.109

Sequence	PBM E-score
CTATCCAA	0.057
ATACCGGA	0.326
ATACGGAA	0.348
AGGACTAC	-0.118
GTTATTTA	0.257
AATTCGGG	0.17
AAATTATT	0.328
GGCTCCCA	-0.12
TATTCGAA	0.0804
ATAAATAC	0.275
ATCCCGGA	0.328
ATACCGGG	0.0371
CTATTTAA	0.188
CTCACAGC	-0.051
ACACGGAA	0.18
CGGAGATA	0.458
CGGGACTC	0.0911
AGAGTTAA	0.0656
GTCCGTGA	0.251
ACTGTGAC	-0.142
CCCTAACA	0.071
TCTAGCCA	-0.0636
CACAACCA	0.0851
ACTTGAAC	0.157
ACGTAACT	0.009

Sequence	PBM E-score
AAAGTATA	0.214
GCTAAAAA	-0.0323
AACACCGG	0.301
AATTCTGG	-0.0608
AGGGGCCC	-0.217
GGACGGAC	0.285
GGACGGCA	-0.0542
ATTTTAAA	0.307
AACAAATT	0.306
CGTAATGC	0.0921
CGAATATA	0.231
CGTTGCGC	-0.153
CACACTCC	0.158
CCCTACCG	-0.233
GTCCCCGA	0.066
CCACCCCA	-0.221
AGCTCCAA	0.0776
GTCTATCA	0.101
CTCATTAA	0.119
ATTAATTA	0.188
ACATCAAT	0.201
ATAAACTC	0.315
AAACGGGA	0.159
AGGCTCCA	-0.178
ATCCTCCA	-0.0869

Sequence	PBM E-score
ACTTAAAC	0.241
ACGGACTC	0.393
GTTAATAA	0.319
AGACGGCT	-0.121
ACCGGATA	0.0607
AGTCCGAA	0.49
CTACTATA	0.281
AAAACTCT	0.0523
CTACACCC	-0.286
ATCCGCGC	-0.0272
ACTCACAG	0.0594
ACGTAGGC	-0.171
GCGTCTAA	-0.155
AGGCCCAC	-0.387
CTTATTTA	0.101
ACCGGCAA	-0.198
CCTCCGGA	0.374
GTCAAGAA	0.108
GGATTTCA	0.117
AACGGAGT	0.478
ATAGTCCA	0.0136
TCATCGAA	0.0449
CCGGACAA	0.283
TCGAGAAA	0.103
AGTACCTG	0.0244

Sequence	PBM E-score
TAACTGCA	0.0867
GTCTCCGA	0.338
CCGTCCGA	0.0411
CGGAATAA	0.306
ATGTTATG	0.211
GCTAAAGC	-0.0213
GATCCGGC	0.0532
AGTTTTAT	0.211
CAGCTCCC	-0.181
GCGACTTA	-0.106
GGAGTTTA	0.396
ACAGTCCA	0.0821
AATTGCAG	0.0512
TGAAAGCA	0.148
CATGTCCA	0.0978
CCACCGGC	0.0248
ACTTCGGC	0.14
ATTGTCCA	-0.0211
CTCCGCAG	0.364
AAACCTTA	0.203
GAGACGAA	-0.0447
CGCCGATC	0.137
AACTAGAG	0.0891
GCTCCCAC	-0.109
GGATCGGA	0.277

Sequence	PBM E-score
AGTAATTC	0.307
TCATATAA	0.121
CGCCGATA	-0.197
AAGTGTCC	0.0158
TCCGGAAA	0.411
CACGGAGA	0.355
AGTCCGGA	0.487
CGTTTATC	0.171
AATCTCTG	-0.129
ATTCCGAA	0.378
CTTAAAGA	0.111
GGAGTAAC	0.258
ACTCGGGC	-0.0385
ATCCGGAT	0.257
AACTTGCG	-0.0193
CCGAGAAA	0.339
AGTCCGTG	0.431
AGCATATA	0.102
AATTGAAC	0.0105
AAAAGTCA	0.15
GTTTAACA	-0.00835
ATTTTTAA	0.249
GGAAGTCC	0.159
CACCCACG	-0.0788
CCATCTCC	0.256

Sequence	PBM E-score
CCCTGCTC	-0.0773
AGGTCCGC	0.286
ACAAACAC	0.185
CGATTAAA	0.237
CTAACGGA	0.305
GTAATAAA	0.284
GTCGTTGA	-0.0946
ATAACTCG	0.149
GTGCCGAA	0.0728
AGGCTCCG	0.357
GCGCGGAC	0.218
CGGAGAAA	0.391
CCACTTTA	0.0316
CCTTTAGC	-0.0413
ATTACTCG	0.0802
ACTGCTCC	-0.0101
ATTGAATA	0.315
ACGCCTCG	-0.115
AAGCGCAC	0.00639

— the supplement of paper PMC3334620
